Out of some 5,500 compounds screened, about 2,000 (36%) were called active. About 18% were inconclusive and are not listed. Rule as the data show it: active = normalized growth mostly below about 0.91 (no sharp cut-off); inconclusive = no clear call, values can overlap the other calls; inactive = mostly above about 0.92. This is one part of the list.
Test: chemical genetic growth profiling, strain panel (AID 1159580);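 also: tested at 20 µM; growth read once vehicle control cultures reached saturation at 30 °C; 1 = growth at the plate median or of vehicle wells; lower values mean less growth of the strain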
Conditions: growth OD
[1] = S. cerevisiae deletion strains, locus YDR150W, strain NUM1, stronger effect = lower value
[2] = S. cerevisiae deletion strains, locus YJR075W, strain HOC1, stronger effect = lower value
[3] = S. cerevisiae deletion strains, locus YNL322C, strain KRE1, stronger effect = lower value
[4] = S. cerevisiae deletion strains, locus YPL241C, strain CIN2, stronger effect = lower value
[5] = S. cerevisiae deletion strains, locus YBR229C, strain ROT2, stronger effect = lower value
[6] = S. cerevisiae deletion strains, locus YDL101C, strain DUN1, stronger effect = lower value
[7] = S. cerevisiae deletion strains, locus YEL061C, strain CIN8, stronger effect = lower value
[8] = S. cerevisiae deletion strains, locus YHR030C, strain SLT2, stronger effect = lower value
[9] = S. cerevisiae deletion strains, locus YLR039C, strain RIC1, stronger effect = lower value
[10] = S. cerevisiae deletion strains, locus YLR262C, strain YPT6, stronger effect = lower value

Measured: normalized growth

NC(CCP(=O)(O)O)C(=O)O (stereo not given)
inactive: S. cerevisiae deletion strains, locus YAL040C, strain CLN3, stronger effect = lower value 1.01 | S. cerevisiae deletion strains, locus YCL061C, strain MRC1 (second series), stronger effect = lower value 1 | [1] 1.01 | S. cerevisiae deletion strains, locus YDR363W, strain ESC2, stronger effect = lower value 0.988 | S. cerevisiae deletion strains, locus YER002W, strain NOP16, stronger effect = lower value 1.02 | [2] 0.992 | S. cerevisiae deletion strains, locus YNL175C, strain NOP13, stronger effect = lower value 1 | S. cerevisiae deletion strains, locus YNL197C, strain WHI3, stronger effect = lower value 0.983 | S. cerevisiae deletion strains, locus YNL224C, strain SQS1, stronger effect = lower value 0.989 | [3] 0.986 | S. cerevisiae deletion strains, locus YOR083W, strain WHI5 (second series), stronger effect = lower value 1.01 | [4] 1

CC(C)(C)S(=O)(=O)c1cnc(N)nc1N
inactive: S. cerevisiae deletion strains, locus YAL013W, strain DEP1, stronger effect = lower value 1.03 | [5] 1.01 | [6] 1 | [1] 0.969 | [7] 0.993 | S. cerevisiae deletion strains, locus YGR078C, strain PAC10, stronger effect = lower value 1.01 | S. cerevisiae deletion strains, locus YGR229C, strain SMI1, stronger effect = lower value 1.01 | [8] 1.07 | S. cerevisiae deletion strains, locus YHR087W, strain rtc3, stronger effect = lower value 1 | S. cerevisiae deletion strains, locus YJL187C, strain SWE1, stronger effect = lower value 1.02 | S. cerevisiae deletion strains, locus YJR043C, strain POL32, stronger effect = lower value 0.985 | [2] 1.01 | S. cerevisiae deletion strains, locus YKL190W, strain CNB1, stronger effect = lower value 1 | [9] 1.05 | S. cerevisiae deletion strains, locus YLR058C, strain SHM2 (second series), stronger effect = lower value 1.01 | S. cerevisiae deletion strains, locus YLR085C, strain ARP6, stronger effect = lower value 1.05 | [10] 1.06 | S. cerevisiae deletion strains, locus YML094W, strain GIM5, stronger effect = lower value 1.01 | S. cerevisiae deletion strains, locus YMR219W, strain ESC1, stronger effect = lower value 1.01 | S. cerevisiae deletion strains, locus YMR263W, strain SAP30, stronger effect = lower value 0.986 | S. cerevisiae deletion strains, locus YNL153C, strain GIM3, stronger effect = lower value 1 | S. cerevisiae deletion strains, locus YNL298W, strain CLA4 (second series), stronger effect = lower value 1.04 | [3] 1.02 | S. cerevisiae deletion strains, locus YNR030W, strain Alg12, stronger effect = lower value 1.03 | S. cerevisiae deletion strains, locus YPL055C, strain LGE1, stronger effect = lower value 0.972 | [4] 1.02 | S. cerevisiae deletion strains, locus YPR135W, strain CTF4, stronger effect = lower value 1.03 | S. cerevisiae strains, strain wild type, stronger effect = lower value 1.01

C[C@]12CC[C@@H](O)C[C@H]1CCc1ccccc12
inactive: S. cerevisiae deletion strains, locus YBR021W, strain FUR4, stronger effect = lower value 0.967 | [5] 1.01 | S. cerevisiae deletion strains, locus YCL029C, strain bik1, stronger effect = lower value 1 | S. cerevisiae deletion strains, locus YDL035C, strain GPR1, stronger effect = lower value 1.01 | S. cerevisiae deletion strains, locus YDL074C, strain BRE1, stronger effect = lower value 1.04 | [6] 1.01 | S. cerevisiae deletion strains, locus YDL185W, strain tfp1, stronger effect = lower value 1.01 | S. cerevisiae deletion strains, locus YDL192W, strain arf1, stronger effect = lower value 0.999 | S. cerevisiae deletion strains, locus YDR101C, strain arx1, stronger effect = lower value 1.01 | S. cerevisiae deletion strains, locus YDR162C, strain NBP2, stronger effect = lower value 1.04 | S. cerevisiae deletion strains, locus YDR318W, strain mcm21, stronger effect = lower value 1 | S. cerevisiae deletion strains, locus YDR388W, stronger effect = lower value 1.01 | S. cerevisiae deletion strains, locus YDR502C, strain sam2, stronger effect = lower value 0.989 | [7] 1.02 | S. cerevisiae deletion strains, locus YER110C, stronger effect = lower value 0.999 | S. cerevisiae deletion strains, locus YER155C, strain BEM2, stronger effect = lower value 1.01 | S. cerevisiae deletion strains, locus YER167W, strain BCK2, stronger effect = lower value 1.02 | S. cerevisiae deletion strains, locus YGL078C, strain dbp3, stronger effect = lower value 0.966 | S. cerevisiae deletion strains, locus YGL086W, strain mad1, stronger effect = lower value 0.989 | S. cerevisiae deletion strains, locus YGL248W, strain PDE1, stronger effect = lower value 1 | S. cerevisiae deletion strains, locus YGR135W, strain pre9, stronger effect = lower value 0.992 | S. cerevisiae deletion strains, locus YGR252W, strain gcn5, stronger effect = lower value 0.94 | [8] 1.02 | S. cerevisiae deletion strains, locus YHR079C, strain IRE1 (second series), stronger effect = lower value 0.997 | S. cerevisiae deletion strains, locus YHR094C, strain hxt1, stronger effect = lower value 0.999 | S. cerevisiae deletion strains, locus YHR129C, strain ARP1, stronger effect = lower value 1.02 | S. cerevisiae deletion strains, locus YHR200W, strain rpn10, stronger effect = lower value 1.01 | S. cerevisiae deletion strains, locus YIL066C, strain RNR3, stronger effect = lower value 1.05 | S. cerevisiae deletion strains, locus YIL073C, strain SPO22, stronger effect = lower value 1.04 | S. cerevisiae deletion strains, locus YIL125W, strain kgd1, stronger effect = lower value 0.996 | S. cerevisiae deletion strains, locus YIR030C, strain dcg1, stronger effect = lower value 1.01 | S. cerevisiae deletion strains, locus YJL095W, strain BCK1, stronger effect = lower value 1 | S. cerevisiae deletion strains, locus YJL134W, strain LCB3, stronger effect = lower value 1.02 | S. cerevisiae deletion strains, locus YJL168C, strain set2, stronger effect = lower value 1 | S. cerevisiae deletion strains, locus YJL187C, strain SWE1 (second series), stronger effect = lower value 1 | S. cerevisiae deletion strains, locus YKL009W, strain mrt4, stronger effect = lower value 1.01 | S. cerevisiae deletion strains, locus YKL068W, stronger effect = lower value 1.01 | S. cerevisiae deletion strains, locus YKL085W, strain MDH1 (second series), stronger effect = lower value 1.02 | S. cerevisiae deletion strains, locus YKL085W, strain MDH1, stronger effect = lower value 1.02 | S. cerevisiae deletion strains, locus YKR001C, strain vps1, stronger effect = lower value 0.977 | [9] 0.918 | S. cerevisiae deletion strains, locus YLR058C, strain SHM2, stronger effect = lower value 1.02 | S. cerevisiae deletion strains, locus YLR102C, strain apc9, stronger effect = lower value 1 | [10] 0.968 | S. cerevisiae deletion strains, locus YLR268W, strain sec22, stronger effect = lower value 1 | S. cerevisiae deletion strains, locus YLR371W, strain rom2, stronger effect = lower value 1.04 | S. cerevisiae deletion strains, locus YLR418C, strain cdc73, stronger effect = lower value 0.973 | S. cerevisiae deletion strains, locus YML016C, strain PPZ1, stronger effect = lower value 1.02 | S. cerevisiae deletion strains, locus YML032C, strain rad52, stronger effect = lower value 0.99 | S. cerevisiae deletion strains, locus YML124C, strain tub3, stronger effect = lower value 1 | S. cerevisiae deletion strains, locus YMR078C, strain ctf18, stronger effect = lower value 1 | S. cerevisiae deletion strains, locus YMR223W, strain ubp8, stronger effect = lower value 0.985 | S. cerevisiae deletion strains, locus YMR307W, strain GAS1, stronger effect = lower value 1.07 | S. cerevisiae deletion strains, locus YNL067W, strain RPL9B, stronger effect = lower value 1 | S. cerevisiae deletion strains, locus YNL233W, strain BNI4, stronger effect = lower value 1.01 | S. cerevisiae deletion strains, locus YNL250W, strain rad50, stronger effect = lower value 1.04 | S. cerevisiae deletion strains, locus YNL271C, strain bni1, stronger effect = lower value 1.01 | S. cerevisiae deletion strains, locus YNL298W, strain CLA4, stronger effect = lower value 0.989 | S. cerevisiae deletion strains, locus YNL307C, strain MCK1, stronger effect = lower value 1 | S. cerevisiae deletion strains, locus YNR052C, strain pop2, stronger effect = lower value 0.987 | S. cerevisiae deletion strains, locus YOL006C, strain TOP1, stronger effect = lower value 1.09 | S. cerevisiae deletion strains, locus YOL012C, strain htz1 1.06 | S. cerevisiae deletion strains, locus YOL147C, strain pex11, stronger effect = lower value 1.01 | S. cerevisiae deletion strains, locus YOR061W, strain CKA2, stronger effect = lower value 1.03 | S. cerevisiae deletion strains, locus YOR069W, strain VPS5, stronger effect = lower value 1.02 | S. cerevisiae deletion strains, locus YOR136W, strain idh2, stronger effect = lower value 0.995 | S. cerevisiae deletion strains, locus YOR144C, strain elg1, stronger effect = lower value 1 | S. cerevisiae deletion strains, locus YOR184W, strain ser1, stronger effect = lower value 0.978 | S. cerevisiae deletion strains, locus YOR316C, strain cot1, stronger effect = lower value 1 | [4] 1.02 | S. cerevisiae deletion strains, locus YPR119W, strain clb2, stronger effect = lower value 1 | S. cerevisiae deletion strains, locus YPR141C, strain kar3, stronger effect = lower value 1.02 | S. cerevisiae deletion strains, locus YPR163C, strain tif3, stronger effect = lower value 1 | S. cerevisiae deletion strains, locus YPR167C, strain met16, stronger effect = lower value 0.997 | S. cerevisiae deletion strains, strain wtn01, stronger effect = lower value 0.99

Source: PubChem BioAssay AID1159580 (chemical genetic matrix, 2015)
